Results published in PubChem BioAssay (NCI).
The panel holds about 83,000 compounds, 20% with a hit somewhere; the sample as a whole holds those more often.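 Values shown are percent growth following 48 h exposure of cells in 96-well plates to a single concentration of compound; below 10 was considered active.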 Unmarked numbers belong to inactive results. Calls of active or inactive are those of the source.

test system: UACC-62 melanoma; assay: NCI-60 one-dose screen, 48 h (100 = growth as untreated, 0 = no growth, -100 = all killed); conditions: 10 µM unless noted

**Q.** For `O=C(Nc1ccc(Nc2ccncc2)cc1)c1ccc(Nc2ccnc3ccc([N+](=O)[O-])cc23)cc1`, which growth is on record?
**A.** 101%

**Q.** `CCCCNC(=O)c1ccc2c(c1)nc(-c1ccccc1)n2C1CCCCC1` was tested. Which growth did it give?
**A.** 87.3%

**Q.** How did the growth turn out when `Cc1ccc(NC(=O)c2cc3ccccc3cc2O)c(C)c1` was run?
**A.** 66.1%

**Q.** For `CCOC(=O)C(CCN(C)C)c1ccccc1` (stereo not given), which growth is on record?
**A.** 102%

**Q.** Which growth does the source give for `CC(O)Cc1c[nH]c(=O)[nH]c1=O` (stereo not given) here?
**A.** 106%

**Q.** With `COCCn1cc(-c2nc(-c3c[nH]c4ncccc34)cs2)c2ccccc21` as the compound, how does the growth read?
**A.** 64.4%

**Q.** For `CC1SC(c2ccccc2O)N(NC(=O)CCC(=O)c2nc3ncccc3[nH]2)C1=O` (stereo not given), which growth is on record?
**A.** 99.4%

**Q.** How did the growth turn out when `COC12C=C/C(=C(/C(=O)OCCSc3ccnn3C)C(=O)CCCCCCCCC3(OC)C=C/C(=C(/C(=O)OCCSc4ccnn4C)C(=O)CCCCCCCC1)O3)O2` was run?
**A.** -56.3% (active)

**Q.** Which growth does the source give for `COC1C(O)CC(OC2CC(OC3CC(O[C@@H]4C(=O)c5c(cc6cc(OC7CC(OC8CC(O)C(O)C(C)O8)C(O)C(C)O7)c(C)c(O)c6c5O)CC4[C@H](OC)[C@@H](O)C(C)=O)OC(C)C3O)OC(C)C2O)OC1C` (stereo not given in full) here?
**A.** -20.9% (active)

**Q.** With `CNC(=O)c1cc(Oc2ccc3c(c2)sc2nc(-c4ccc(NC(=O)[C@@H](NC(=O)OC)C(C)C)cc4)cn23)ccn1` as the compound, how does the growth read?
**A.** 42.9%

test system: LOX IMVI melanoma; assay: as above; conditions: 10 µM unless noted

**Q.** `COc1ccc(C=Nc2c(C(=O)Nc3cccc(Cl)c3C)sc3nc(C)c(C(=O)/C=C/c4ccc(OC)cc4)cc23)cc1` was tested. Which growth did it give?
**A.** 19%

**Q.** For `CCOC(=O)CNC1=C(Cl)C(=O)N(Cc2ccc(Cl)cc2)C1=O`, which growth is on record?
**A.** 95.9%

**Q.** With `COc1ccc(/C=C(\C(=O)NCc2cccnc2)S(=O)(=O)c2ccccc2)cc1OC` as the compound, how does the growth read?
**A.** 4.04% (active)

**Q.** For `COc1cc2c(c(OC)c1OC)CCC(c1cccc(C(=O)Nc3ccc(Br)cc3)c1)O2` (stereo not given), which growth is on record?
**A.** 65.2%

**Q.** Which growth does the source give for `Nc1cc(-c2ccc(Cl)cc2)nn1-c1nnc(/C=C/c2ccco2)c(=O)[nH]1` here?
**A.** 49.9%

**Q.** With `N#C/C(=C\c1ccc(-c2cccc(Cl)c2)o1)C(=O)Nc1ncc(Cc2ccc(Cl)cc2)s1` as the compound, how does the growth read?
**A.** 52.5%

**Q.** How did the growth turn out when `CCOC(=O)c1c(C)nc2c(c1N)C(=O)C(=O)N2Cc1ccc(OC)cc1` was run?
**A.** 61.1%

**Q.** For `c1csc(-c2cn3nc(-c4c[nH]c5ccccc45)sc3n2)c1`, which growth is on record?
**A.** 28.8%

**Q.** `FC(F)(F)c1[nH]ncc1-c1nc2ccc3[nH]ncc3c2c2c1CCCC2` was tested. Which growth did it give?
**A.** -38.2% (active)

**Q.** How did the growth turn out when `COc1cc(-c2nccc3[nH]c(-c4cccc5[nH]ccc45)nc23)cc(OC)c1OC` was run?
**A.** 20.6%

**Q.** For `COc1ccc2[nH]cc(-c3nonc3-c3c[nH]c4ccc(Br)cc34)c2c1`, which growth is on record?
**A.** -33.4% (active)

**Q.** `CC(=O)c1c(Nc2cccc(F)c2)[nH]c2c(Cl)cc(Cl)c(Cl)c2c1=O` was tested. Which growth did it give?
**A.** 9.99% (active)

**Q.** Which growth does the source give for `CCOC(=O)NC(=S)n1oc(=O)c2ccccc21` here?
**A.** 96.8%

**Q.** With `O=S(Nc1ccccc1)c1ccc(Cl)cc1` (stereo not given) as the compound, how does the growth read?
**A.** 100%

**Q.** For `Nc1c(Br)cc2c(c1Br)Cc1cc([N+](=O)[O-])ccc1-2`, which growth is on record?
**A.** 102%

**Q.** With `CCCN(CCSSCCNc1nc(N(C)O)nc(N(C)O)n1)c1nc(N(C)O)nc(N(C)O)n1` as the compound, how does the growth read?
**A.** 70.7%

**Q.** Which growth does the source give for `COC(=O)c1sccc1-c1cc(O)c(C(=O)Nc2ccccc2)s1` here?
**A.** 96.6%

**Q.** For `N#Cc1c(-c2ccc(Cl)cc2)nc(NN=Cc2ccc[nH]2)nc1N1CCOCC1`, which growth is on record?
**A.** 87.8%

**Q.** `Clc1ccc(-c2nc(C(Cl)Cl)nc3cc(-c4ccccc4)nn23)cc1` was tested. Which growth did it give?
**A.** 78.5%

**Q.** With `C/C(=N\Nc1ccccc1)c1ccc(NC2=CC(=O)c3ccccc3C2=O)cc1` as the compound, how does the growth read?
**A.** 21.4%

**Q.** `COc1ccc(/C=C(/C(=O)N2CCNCC2)c2cc(OC)c(OC)c(OC)c2)cc1O` was tested. Which growth did it give?
**A.** 44%

**Q.** With `CCN(CC)CCCC(Cc1ccccc1)Nc1c2ccc(Cl)cc2nc2ccc(OC)cc12` (stereo not given) as the compound, how does the growth read?
**A.** -67.8% (active)

**Q.** How did the growth turn out when `Fc1ccc2[nH]cc(-c3nc(-c4c[nH]c5c(Cl)nccc45)cs3)c2c1` was run?
**A.** 16.2%

**Q.** For `Fc1ccc(/C=C/[C@@H]2C[C@@H](F)CCO2)cc1`, which growth is on record?
**A.** 96.9%

**Q.** Which growth does the source give for `Cc1ccccc1N1CCN(C(=S)c2ccccc2)CC1` here?
**A.** 92.3%

**Q.** With `N#Cc1ccc(/C=C/c2cn(-c3ccccc3)nc2-c2cccc([N+](=O)[O-])c2)cc1` as the compound, how does the growth read?
**A.** 77.4%

**Q.** How did the growth turn out when `Cc1[nH]c(C(=O)Nc2ccccc2OC2CCN(CCN3CCOCC3)CC2)c(Cl)c1Cl` was run?
**A.** 86.3%

**Q.** With `COc1ccc(C(O)c2cc3c(N)c(C(=O)Nc4cccc5ccccc45)sc3nc2C)cc1` (stereo not given) as the compound, how does the growth read?
**A.** 19.1%

**Q.** For `Cc1ccc(C(=O)c2ccc(CC(=O)N/N=C/c3cccc(O)c3O)n2C)cc1`, which growth is on record?
**A.** 17.3%

**Q.** For `CCC(C)(C)c1ccc(Nc2ccc(Nc3ccc(C(C)(C)CC)cc3)cc2)cc1`, which growth is on record?
**A.** 89.9%

**Q.** With `O=C(Nc1ccc(Nc2ccncc2)cc1)c1ccc(Nc2ccnc3ccc([N+](=O)[O-])cc23)cc1` as the compound, how does the growth read?
**A.** 90.6%

**Q.** For `CCCCNC(=O)c1ccc2c(c1)nc(-c1ccccc1)n2C1CCCCC1`, which growth is on record?
**A.** 92.6%

**Q.** With `Cc1ccc(NC(=O)c2cc3ccccc3cc2O)c(C)c1` as the compound, how does the growth read?
**A.** 88%

**Q.** For `CCOC(=O)C(CCN(C)C)c1ccccc1` (stereo not given), which growth is on record?
**A.** 98.3%

**Q.** For `CC(O)Cc1c[nH]c(=O)[nH]c1=O` (stereo not given), which growth is on record?
**A.** 96.5%

**Q.** For `COCCn1cc(-c2nc(-c3c[nH]c4ncccc34)cs2)c2ccccc21`, which growth is on record?
**A.** 66.9%

**Q.** Which growth does the source give for `CC1SC(c2ccccc2O)N(NC(=O)CCC(=O)c2nc3ncccc3[nH]2)C1=O` (stereo not given) here?
**A.** 84.8%

**Q.** `COC12C=C/C(=C(/C(=O)OCCSc3ccnn3C)C(=O)CCCCCCCCC3(OC)C=C/C(=C(/C(=O)OCCSc4ccnn4C)C(=O)CCCCCCCC1)O3)O2` was tested. Which growth did it give?
**A.** -68.6% (active)

**Q.** Which growth does the source give for `COC1C(O)CC(OC2CC(OC3CC(O[C@@H]4C(=O)c5c(cc6cc(OC7CC(OC8CC(O)C(O)C(C)O8)C(O)C(C)O7)c(C)c(O)c6c5O)CC4[C@H](OC)[C@@H](O)C(C)=O)OC(C)C3O)OC(C)C2O)OC1C` (stereo not given in full) here?
**A.** -25.2% (active)

**Q.** How did the growth turn out when `CNC(=O)c1cc(Oc2ccc3c(c2)sc2nc(-c4ccc(NC(=O)[C@@H](NC(=O)OC)C(C)C)cc4)cn23)ccn1` was run?
**A.** 67.2%
